Only some compounds are listed: those with a hit (about 2.2% of all), similar ones and a draw of the others.
proKLK7 act: proKLK7 zymogen activators, primary screen, biochemical, fluorescence intensity; Kallikrein-7 (Homo sapiens), P49862; purified proKLK7, EDANS-DABCYL substrate fluorescence; 100% is mature enzyme control, 0% vehicle; activation, % at 7 µM; hit rate 0.9% among 370,000; AID 652039, 2013;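 active = activation above the mean of all tested compounds plus 3 SD, computed per campaign excluding outliers beyond control limits, cut at about 13% in these data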
NPR1 activator: GC-A stimulated cGMP production enhancers – HEK293 GC-A cells, cGMP TR-FRET, EC30 ANP, primary screen; Atrial natriuretic peptide receptor 1 (Homo sapiens), P16066; 0% at EC30 ANP, 100% saturating ANP; activation, % at 10 µM; hit rate 0.14% among 370,000; AID 1671463, 2021; in the data active = activation above about 40%
GC-B act: human GC-B receptor activators, primary screen, HEK293 GC-B cells, cGMP TR-FRET, EC30 CNP; activation, % at 10 µM; hit rate 0.11% among 370,000; Atrial natriuretic peptide receptor 2 (Homo sapiens), P20594; 0% at EC30 CNP, 100% saturating CNP; AID 1920062, 2024;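 active = activation at 10 µM reaching about 35% in either raw or pattern-adjusted values, limit read from the data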
ADAM17 inh: ADAM17 inhibitors, primary screen, biochemical, QFRET; Disintegrin and metalloproteinase domain-containing protein 17 (Homo sapiens), P78536; recombinant ADAM17, EDANS/DABCYL FRET peptide cleavage; inhibition, % at 6.95 µM; hit rate 0.83% among 370,000; AID 720648, 2013;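 active = inhibition above the mean of compounds lying between control limits plus 3 SD, set per campaign, cut at about 8.5% in these data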;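 also: 0% = DMSO-only wells as the low control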
ADAM10 inh: human ADAM10 inhibitors, primary screen, biochemical, QFRET, HTS | Disintegrin and metalloproteinase domain-containing protein 10 (Homo sapiens), O14672 | inhibition, % at 7 µM | hit rate 0.62% among 370,000 | recombinant ADAM10, EDANS/DABCYL FRET peptide cleavage, 3 h;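 active = inhibition above a per-campaign cutoff equal to the mean of compounds falling between control-based bounds plus 3 SD, cut at about 20% in these data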;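 also: 0% = DMSO wells while the 100% control is not disclosed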
ADAM10 counter: ADAM10 inhibitors, counter-screen for ADAM17 exosite inhibitor project, biochemical, FRET, human ADAM10; shares compounds with ADAM17 inh; inhibition, % at 6.95 µM; AID 743256, 2014; recombinant ADAM10, EDANS/DABCYL FRET peptide cleavage, 3 h; hit rate 47% among 2,900;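 active = mean inhibition over the triplicate runs exceeds the activity threshold set in the earlier primary screen, cut at about 20% in these data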;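 also: 0% = DMSO wells and 100% = marimastat wells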
ADAM17 confirm: ADAM17 inhibitors, hit retest, confirmation, biochemical, QFRET peptide cleavage; recombinant ADAM17, EDANS/DABCYL QFRET peptide cleavage; hit rate 65% among 2,900; shares compounds with ADAM17 inh; inhibition, % at 6.95 µM;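 active = mean inhibition across replicates above the hit cutoff set in the primary screen, cut at about 8.5% in these data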;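 also: 0% = DMSO wells and 100% = marimastat wells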
* hit, by the source's call.

For O=C(Nc1ccc2ccccc2c1)C1CC2CCC1C2 (stereo not given) the results were NPR1 activator 3.9, GC-B act -5.2, ADAM17 inh 3.8 and ADAM10 inh 1.2.
`O=C(Nc1ccc2c(c1)OCCO2)C(C1CC1)N1CCN(c2ccc(C(F)(F)F)cn2)CC1` (stereo not given) gave proKLK7 act 0.0, NPR1 activator -1.3, GC-B act -2.5, ADAM17 inh 8.8*, ADAM10 inh 9.2, ADAM10 counter 17.3 and ADAM17 confirm 10.8*.
Cc1ccc([C@H](C)NC(=O)C2=C(N)N(S(=O)(=O)c3ccc(C)cc3)C(C(=O)c3ccccc3)C2c2ccccc2Cl)cc1 (stereo not given in full) was read as NPR1 activator -4.6, GC-B act -3.4, ADAM17 inh -2.2 and ADAM10 inh 9.2.
For COc1ccc(NC(=O)C2CCN(S(=O)(=O)c3c(C)noc3C)CC2)cc1 the results were proKLK7 act 0.0, NPR1 activator -0.5, GC-B act 3.3, ADAM17 inh -3.5 and ADAM10 inh 6.1.
For O=C1C(NC(=O)N2c3ccccc3C=Cc3ccccc32)CCCCN1Cc1cccc(C(F)(F)F)c1 (stereo not given) the results were proKLK7 act 0.2, NPR1 activator -5.4, GC-B act -0.6, ADAM17 inh 5.5 and ADAM10 inh 14.3.
Screening CCOC(=O)CNc1ncc(C(F)(F)F)cc1Cl returned proKLK7 act 0.2, NPR1 activator -1.8, GC-B act 6.5, ADAM17 inh -0.1 and ADAM10 inh -2.7.
`O=C(Nc1nc(-c2ccccn2)cs1)c1cc2ccccc2o1` gave proKLK7 act -0.1, NPR1 activator -5.5, GC-B act -1.4, ADAM17 inh -6.4 and ADAM10 inh -17.8.
Screening O=C(O)CCN1C(=O)/C(=C/c2ccc(F)cc2F)SC1=S returned NPR1 activator -1.0, GC-B act -5.2, ADAM17 inh -0.8 and ADAM10 inh -0.9.
For CCOC(=O)[C@@]12CCCC=C1N(CCc1ccc(Cl)cc1)C(=O)[C@H]2CC(=O)NCc1cccc2ccccc12 the results were proKLK7 act -0.1, NPR1 activator -0.8, GC-B act -3.6, ADAM17 inh 3.6 and ADAM10 inh 5.7.
COc1ccc(N2C3=C(CC4=C2CC(C)(C)CC4=O)C(=O)CC(C)(C)C3)cc1 was read as proKLK7 act 2.1, NPR1 activator -1.5, GC-B act 4.4, ADAM17 inh -26.6 and ADAM10 inh -65.5.
`COCC(C)n1c(SCC(=O)NC(=O)NCc2ccccc2)nc2ccccc2c1=O` (stereo not given) gave proKLK7 act 0.0, NPR1 activator -0.9, GC-B act 3.8, ADAM17 inh 10.1*, ADAM10 inh 12.3, ADAM10 counter 14.5 and ADAM17 confirm 7.1.
`N=C(N)SCc1ccccc1Cl` gave proKLK7 act 0.1, NPR1 activator -1.9, GC-B act -2.5, ADAM17 inh 9.4*, ADAM10 inh -3.7, ADAM10 counter 8.2 and ADAM17 confirm 4.5.
CC1(C)Cc2c(c(=S)nc(-c3ccccc3)n2CCN2CCOCC2)CO1 was read as proKLK7 act -0.8, NPR1 activator 1.8, GC-B act 0.8, ADAM17 inh 8.7*, ADAM10 inh 1.6, ADAM10 counter 2.9 and ADAM17 confirm 5.8.

Source: PubChem BioAssay (several laboratories)
